Assay results published in PubChem BioAssay AID743395 (Broad Institute, 2014).
The campaign covered roughly 1,200 compounds. About 480 (40%) were called active. No rule for the calls is given here. So high a share suggests a set chosen from earlier hits. The list is a sample of the results. Entries with a potency or affinity are not part of this list.

Assay: viability loss in human hepatoma cells – cell-based, CellTiter-Glo luminescence, cherry-pick, set 2, cytotoxicity control, dose response (AID 743395)
Conditions: HepG2 viability, CellTiter-Glo ATP luminescence, 72 h; series mostly up to 26 µM

Row | SMILES | outcome
1 | Cc1cccc(C(=O)NCC(=O)OCC(=O)N(C)CC(=O)Nc2ccccc2Cl)c1 | inactive
2 | COc1ccccc1C#Cc1ccc2c(c1)O[C@@H](CN(C)Cc1cccnc1)[C@H](C)CN([C@@H](C)CO)S2(=O)=O | inactive
3 | C[C@H]1CN([C@@H](C)CO)S(=O)(=O)c2ccc(/C=C/c3ccccc3)cc2O[C@H]1CN(C)Cc1ccccc1 | inactive
4 | C[C@@H]1CN([C@H](C)CO)S(=O)(=O)c2ccc(C#Cc3ccccc3F)cc2O[C@H]1CN(C)C(=O)Cc1cccnc1 | inactive
5 | COc1ccccc1C#Cc1ccc2c(c1)O[C@H](CN(C)Cc1cccnc1)[C@H](C)CN([C@@H](C)CO)S2(=O)=O | inactive
6 | O=C(NC1CCCCC1)c1cc(C2CC2)nn1-c1ccccc1 | inactive
7 | O=C(CNC1CCCCC1)NN=C(c1ccccc1)c1ccccc1 | inactive
8 | Cc1cc(Nc2ccc(Br)cc2)nc2ccccc12 | inactive
9 | Clc1ccc(Nc2ccc3ccccc3n2)cc1 | inactive
10 | CC(=O)Nc1ccc(S(=O)(=O)Nc2cccc(-c3nc4cc(C)ccc4o3)c2)cc1 | inactive
11 | CC(=O)Nc1cccc(NC(=O)CN2c3cccc4cccc(c34)S2(=O)=O)c1 | inactive
12 | CC(=O)Nc1ccc(S(=O)(=O)N2c3ccccc3C(C)=CC2(C)C)cc1 | inactive
13 | CCC1(C2=CCCCC2)C(=O)NC(=S)N=C1N (configuration not stated) | inactive
14 | COc1cccc(-c2ccc([C@H]3[C@@H](CO)N(C(=O)c4ccccn4)[C@H]3C#N)cc2)c1 | inactive
15 | N#Cc1ccc(-c2ccc(C3[C@@H]4CN(C(=O)C5CCC5)C[C@H]3N4)cc2)cc1 (some centres not stated) | inactive
16 | N#Cc1ccc(-c2ccc3c(c2)[C@H]2[C@H](CCN2S(=O)(=O)c2ccccc2F)[C@@H](CO)N3)cc1 | inactive
17 | CCCNC(=O)N1CC2(CN(S(=O)(=O)c3cccc(OC)c3)C2)c2c(n(C)c3cc(OC)ccc23)[C@H]1CO | inactive
18 | Cc1cccc(S(=O)(=O)N2C[C@H]3[C@@H](c4ccccc42)[C@H](CO)N3CC2CCCC2)c1 | inactive
19 | CCOC(=O)/C(=C/C=C1\Sc2cc(C)c(C)cc2N1CC)C(C)=O | inactive
20 | COCC(C)n1c(SCC(=O)N2CC(=O)Nc3ccccc32)nc2ccccc2c1=O (configuration not stated) | inactive
21 | CCN(CC(=O)Nc1c(F)cccc1F)C(=O)C1CC1 | inactive

Row | SMILES | outcome
22 | CN(c1ccc(OCCOc2ccccc2Cl)cc1)S(=O)(=O)c1ccccc1 | inactive
23 | O=C1c2cccc3c(N4CCCCC4)ccc(c23)C(=O)N1c1cccc(O)c1 | inactive
24 | Cn1c(=O)c(NC2CCCCC2)c2c3c(cccc31)C(=O)c1ccccc1-2 | inactive
25 | Cc1cccc(C(=O)N(Cc2ccco2)c2c(N)n(Cc3ccccc3)c(=O)[nH]c2=O)c1 | inactive
26 | O=C(COC(=O)/C=C/c1ccccc1Cl)NC(=O)NCc1ccccc1 | inactive
27 | COc1ccccc1N(C)S(=O)(=O)c1ccc(C(=O)Nc2nccs2)cc1 | inactive
28 | CC1CN(S(=O)(=O)c2ccc(C(=O)Nc3ccccc3F)cc2)CC(C)O1 (configuration not stated) | inactive
29 | c1ccc(-c2csc(NC3=NCCCCC3)n2)cc1 | inactive
30 | CCn1c(SCC(=O)N/N=C/c2ccc(O)c(OC)c2)nc2ccccc21 | inactive
31 | CCOc1cc(OCC)c(C(C)=O)cc1OCC | inactive
32 | COc1cccc2c1C(=O)C=C(C)C2=O | inactive
33 | Cc1ccc(NC(=O)c2ccc(Cl)c(S(=O)(=O)Nc3c(C)n(C)n(-c4ccccc4)c3=O)c2)cc1Cl | inactive
34 | O=c1[nH]c(CN2CCN(c3ccc(O)cc3)CC2)nc2scc(-c3ccc(Cl)cc3)c12 | inactive
35 | CCOC(=O)N1CCN(C(=O)C2CCC(=O)N(CCCN3CCCC3=O)C2)CC1 (configuration not stated) | inactive
36 | COc1ccc(Cl)cc1C(=O)NNC(=O)CCNS(=O)(=O)c1ccccc1 | inactive
37 | COc1ccccc1NS(=O)(=O)c1ccc(C)c(C(=O)Nc2cc(C)on2)c1 | inactive
38 | COC(=O)c1ccc(CS(=O)(=O)c2ccc(F)cc2)o1 | inactive
39 | Nc1[nH]nc2ncc3cc4ccccc4nc3c12 | inactive
40 | Clc1cccc(-c2ccc(C=Nc3ccc(N4CCOCC4)cc3)o2)c1Cl | inactive
41 | O=C(CN1CCOc2ccccc21)NCc1ccc(Cl)cc1 | inactive
42 | COC(=O)COc1cccc2c(=O)n(CC(=O)NCc3ccccc3)ccc12 | inactive

Row | SMILES | outcome
43 | O=C(N/N=C/c1cccs1)c1cccc(NC(=O)c2ccccc2Cl)c1 | inactive
44 | O=C(c1ccc(S(=O)(=O)NCC2CCCO2)cc1)N1CCN(c2cccc(Cl)c2)CC1 (configuration not stated) | inactive
45 | O=C(CSc1nc2nn(-c3ccccc3)c(=O)c-2c2n1CCCCC2)Nc1ccc(OC(F)F)cc1 | inactive
46 | COc1ccc(-c2c(C)cc3oc(=O)cc(-c4ccccc4)c3c2C)cc1OC | inactive
47 | Cc1ccc(-c2cccc(-c3cc(=O)oc4ccc(C(C)(C)C)cc34)c2)cc1 | inactive
48 | COc1cc(OC)c2c(-c3cccc(-c4ccc(OC)c(F)c4)c3)cc(=O)oc2c1 | inactive
49 | COc1cc(OC)c2c(-c3cccc(-c4ccc(OC)c(OC)c4)c3)cc(=O)oc2c1 | inactive
50 | CN1C(=O)c2cccc3c(N)ccc(c23)C1=O | inactive
51 | CC1Cc2nc(SCC(=O)N3CCOCC3)n(-c3ccccc3)c(=O)c2S1 (configuration not stated) | inactive
52 | COc1cc(/C=C(\CC(=O)O)c2nc3ccccc3s2)ccc1OCC(=O)Nc1ccccc1F | inactive
53 | CC(=O)Nc1ccc(-c2csc(NC(=O)CN3C(=O)NC4(CCCC4)C3=O)n2)cc1 | inactive
54 | CC(C)(C)c1ccccc1NC(=O)CN1C(=O)NC2(CCCCCC2)C1=O | inactive
55 | O=C(NC1CCN(Cc2ccccc2)CC1)c1cc(S(=O)(=O)N2CCOCC2)ccc1Cl | inactive
56 | Cn1c(CC(=O)NN)c(Sc2ccccc2)c2ccccc21 | inactive
57 | COc1cc(/C=C(\C#N)C(=O)c2c[nH]c3ccccc23)cc(OC)c1O | inactive
58 | CCCOc1cc(N(CC)CC)ccc1/C=C(/C#N)c1nc2ccc(C)cc2[nH]1 | inactive
59 | O=C(Nc1ccn(CCCNC2CCN(Cc3ccccc3)CC2)c(=O)n1)OCc1ccccc1 | inactive
60 | Clc1ccc(N(CC2CO2)CC2CO2)cc1 (configuration not stated) | inactive
61 | CC1=C(C(=O)N(C)C)CC(CC(=O)NCc2cccc3ccccc23)C(=O)N1CCCN1CCCC1=O (configuration not stated) | inactive
62 | Cc1cccc(NC(=O)CN2CCN(C(=O)CN3C(=O)NC4(CC(C)CC(C)(C)C4)C3=O)CC2)c1C (configuration not stated) | inactive
